Bioassay records: PubChem BioAssay, Paczesny and Yang Labs, IUPUI and University of Michigan
This excerpt belongs to a sample that is enriched for hits.
ST2 inh – inhibitors of human ST2 (IL1RL1) binding to IL-33; AlphaLISA ST2-Fc/biotin-IL-33 interaction, 1 h; inhibition, % for hits at 17 µM; Q01638; 2.3% of 78,000 active; AID 1259354; in the data active = inhibition above about 30%
Target sequence (Q01638 whole entry, looked up): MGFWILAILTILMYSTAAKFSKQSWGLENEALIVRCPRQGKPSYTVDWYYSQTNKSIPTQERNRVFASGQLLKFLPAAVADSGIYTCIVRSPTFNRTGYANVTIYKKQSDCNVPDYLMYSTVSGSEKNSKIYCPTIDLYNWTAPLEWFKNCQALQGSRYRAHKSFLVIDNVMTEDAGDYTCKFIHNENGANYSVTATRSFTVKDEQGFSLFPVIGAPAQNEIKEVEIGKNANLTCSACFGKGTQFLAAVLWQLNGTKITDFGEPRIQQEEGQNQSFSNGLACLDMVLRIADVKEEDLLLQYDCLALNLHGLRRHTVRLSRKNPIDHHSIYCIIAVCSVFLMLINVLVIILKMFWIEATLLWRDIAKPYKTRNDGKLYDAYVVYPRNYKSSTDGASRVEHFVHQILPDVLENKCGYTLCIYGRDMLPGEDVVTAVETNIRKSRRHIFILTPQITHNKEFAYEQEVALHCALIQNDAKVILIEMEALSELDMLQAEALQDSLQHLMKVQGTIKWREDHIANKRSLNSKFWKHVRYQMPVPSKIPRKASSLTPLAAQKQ
* marks the source's active call; other numbers are inactive results; i = inactive; ! = a repeat was not active.

SMILES | ST2 inh
O=C(c1ccccc1)c1ccc(/C=C/c2ccccn2)cc1 | 55%*
N#Cc1nc(COc2ccccc2Cl)oc1N1CCCCC1 | 65%*
COc1cc(/C=C2\SC(c3ccc(C)cc3)=NC2=O)cc(OC)c1O | 80%*
COc1ccc(Cc2nc(-c3ccc([N+](=O)[O-])cc3)no2)cc1 | i
Cc1cccc(NC(=O)CCC2CCCCC2)n1 | i
CC(=O)C1=C(O)C(=O)N(CCCN2CCOCC2)C1c1ccc([N+](=O)[O-])cc1 (configuration not stated) | i
COc1ccc(CCNc2oc(COc3cccc(C)c3)nc2C#N)cc1 | 30%*
O=C(COc1ccc([N+](=O)[O-])cc1)Nc1sc2c(c1C(=O)NCC1CCCO1)CCCC2 (configuration not stated) | i
CCC1Oc2ccccc2N(CC(=O)NCCCN(CC)CC)C1=O (configuration not stated) | i
COc1cc(/C=C2\N=C(SC)SC2=O)cc(OC)c1OC | 30%*
COc1cccc(F)c1-c1c(-c2ccccc2)ncn1Cc1cnc(C)cn1 | i
Cc1ccc(C(=O)Nc2ccccc2NC(=O)c2ccc(C)o2)o1 | i
COc1ccc(C2=C/C(=C/c3cccc(OC)c3OC)C(=O)O2)c(OC)c1 | 34%*
Cc1oc2ccc(NS(=O)(=O)c3ccc(F)cc3)cc2c1C(=O)OC(C)C | i
CCOC(=O)c1c(NC(=O)CCCn2nc([N+](=O)[O-])cc2C)sc2c1CCC2 | i
O=C(CCc1ccccc1)Nc1cccc(F)c1 | i
COc1ccccc1Cn1c(CNS(=O)(=O)c2ccc(C)c(C)c2)nc2cccnc21 | i
O=c1c2sccc2n(Cc2ccc([N+](=O)[O-])cc2)c(=O)n1-c1ccc(F)cc1F | i
COc1ccc(N2CCN(c3cc(N4CCN(C)CC4)ccc3[N+](=O)[O-])CC2)cc1 | 44%*
COc1ccc(Cc2nc3cc(C)c(C)cc3n(C)c2=O)cc1Br | i
Fc1ccc(C(Nc2ccccn2)c2c[nH]c3ccccc23)cc1 (configuration not stated) | i
Cc1cc(N(C)C)nc(Nc2ccc(NC(=O)c3ccc(F)cc3)cc2)n1 | i
N#Cc1cc2c(=O)n3ccccc3nc2n(CCc2ccccc2)c1=N | i
COc1ccc(Nc2nnc(-c3ccc(C)c(S(=O)(=O)N(C)C)c3)c3ccccc23)cc1 | i
CS(=O)(=O)NC[C@H]1O[C@@H](CC(=O)NCCN2CCOCC2)[C@H](O)[C@@H]1O | i
SMILES | ST2 inh
COc1ccc(-c2cc(=O)c3cc(F)ccc3o2)cc1OC | i
O=C1C(Br)=C(Br)C(=O)c2ccccc21 | i
COc1cc(/C=C2\C(=O)Nc3ccc(Br)cc32)cc([N+](=O)[O-])c1O | 31%*
Clc1ccc(OC2=C(c3ccccc3)N3CCN=C3S2)cc1 | 45%*
Cc1ccnc(Nc2nc(-c3ccccn3)cs2)c1 | i
CCCCSc1nnc2c(n1)OC(C)(CC)Nc1ccccc1-2 (configuration not stated) | i
COc1ccc(N/C=C(/c2cc(O)ccc2O)[N+](=O)[O-])cc1 | 45%*
Cc1cc(C)c([N+](=O)[O-])cc1NC(=O)c1cc2c(C)nn(-c3ccccc3)c2s1 | i
CCn1c(=O)c(-c2ccc3ccccc3n2)cc2cc(Br)ccc21 | 36%*
COc1c(Cl)cc(Cl)cc1C(=O)Nc1ccccc1N1CCOCC1 | i
COc1ccc(NC(=O)CSc2n[nH]c(C)c2[N+](=O)[O-])cc1OC | i
O=C1Nc2ccc(Br)cc2C(O)(C(=O)NCc2cccs2)N1c1ccccc1 (configuration not stated) | i
C=CCN1C(=O)/C(=C/c2ccccc2)SC1=Nc1cccc([N+](=O)[O-])c1 | 47%*
O=C(Nc1nnc(C2CCCCC2)s1)c1ccc2ccccc2c1 | i
COc1ccc(CC(=O)N2CC[C@@H](CC(=O)O)[C@@H](CCN3CCN(c4cccc(C(F)(F)F)c4)CC3)C2)cc1 | i
CCOc1cc(Br)cc(C=O)c1O | i
CC(=O)N(CN1C(=O)c2ccccc2C1=O)c1ccc(F)cc1 | i
O=C(c1cccc(F)c1)N(c1ccc(Br)cc1)C1C=CS(=O)(=O)C1 (configuration not stated) | i
COc1cccc(C(=O)Nc2ccccc2C(=O)NC2CCCCC2)c1 | i
CC1CCCCC1NC(=O)C1(O)c2ccccc2NC(=O)N1c1ccc(Cl)c(Cl)c1 (configuration not stated) | i
COc1ccc(CNC(=O)c2cc(-c3ccc4c(c3)OCO4)on2)cc1 | i
Cc1ccc2oc(-c3ccc(F)cc3)nc2c1 | i
Cc1cc(C)c2nc(NC(=O)c3ccncc3)sc2c1 | i
CN1CCCN(Cc2ccccc2)CC1 | i
O=C(NCC1CCCO1)c1cc(-c2cccs2)nc2ccccc12 (configuration not stated) | i
SMILES | ST2 inh
Oc1c(C=NCCc2ccccc2)[nH]c2ccc(Br)c(Cl)c12 | 32%*
CCC(=O)Nc1c(C)ccc2nsnc12 | i
CN1C[C@@H](NC(=O)c2cccnc2)C[C@H]1c1nc(-c2ccc(Cl)cc2)no1 | i
CCCN(CCO)C(=O)CCn1c(C)cc(C)nc1=O | i
C[C@@H]1O[C@@H](O[C@@H]2[C@@H](O)[C@H](OCCc3ccc(O)c(O)c3)O[C@H](CO[C@@H]3OC[C@](O)(CO)[C@H]3O)[C@H]2OC(=O)/C=C/c2ccc(O)c(O)c2)[C@H](O)[C@H](O)[C@H]1O | i
Cc1ccc(-c2n[nH]c(=O)c3ccccc23)cc1C | i
O=C1Nc2ccccc2N(O)N1c1ccc([N+](=O)[O-])cc1 | i
Cn1c2c(c(=O)n(C)c1=O)C(c1cccc(F)c1)C1=C(N2)c2ccccc2C1=O (configuration not stated) | i
COc1ccc(C2=Cc3cc(OC)c(OC)cc3/C(=C/c3ccc(OC)c(OC)c3)O2)cc1 | i
Cc1noc(C)c1S(=O)(=O)N1CCC(C(=O)Nc2ccc(Cl)cc2)CC1 | i
CCOC(=O)C1(CC2CC2)CCN(Cc2ccc(SC)cc2)CC1 | i
CCC(C)OC(=O)C1=C(C)NC2=C(C(=O)C(C(=O)OC)C(C)C2)C1c1cc(OC)ccc1OC (configuration not stated) | i
CCN(C(=O)c1cc2cc3ccc(OC)cc3nc2s1)c1cc(OC)ccc1OC | 31%*
O=C1C(=Cc2ccc(-c3ccc(F)cc3)o2)C(=O)c2ccccc21 | i
CCOC(=O)N1CCN(C(=O)c2ccc(N3CCC(NCCc4cccs4)CC3)cc2)CC1 | i
CCCN1CCN(C(=O)c2cc3c(=O)oc4ccccc4c3s2)CC1 | i
Cc1cc(/C=C2\C(=O)NC(=O)N(C)C2=O)c(C)n1-c1ccc(F)c(Cl)c1 | 46%*
O=C(O)c1ccc(N2C(=O)[C@H]3C4c5ccccc5C(CO)(c5ccccc54)[C@H]3C2=O)cc1 | i
Cc1cc(C)n(C)c(=O)c1C(=O)NC(C)c1ccc(-n2cncn2)cc1 (configuration not stated) | i
Cc1ccc(NCC(O)Cn2c(C)c(C)c3ccccc32)cc1 (configuration not stated) | 36%*!
O=C(COc1ccc2c3c(c(=O)oc2c1)CCC3)c1ccccc1 | i
N#Cc1nc(COc2ccccc2Cl)oc1N1CCC(C(N)=O)CC1 | i
O=C(Cn1nnc([N+](=O)[O-])n1)c1ccccc1 | i
COc1c(C)cnc(CN(C)Cc2ncccc2C(=O)O)c1C | i
